Results filed as inconclusive are left out. Active and inactive are the calls of the source. Calls follow the shape of the dose curve; as a rule, active = well fitted curve in the direction sought with a large enough effect; inconclusive = small, poorly fitted or top-dose-only effect; inactive = flat fitted curve, though single readings scatter.

A short description of the assay: Quantitative high throughput screen for delayed death inhibitors of the malarial parasite plastid: Hit Validation with Dd2 at 48 hr using Flow Cytometry. Conditions: P. falciparum Dd2 growth, flow cytometry SYBR/MitoTracker; relative growth, lower = inhibition: at 50 µM (top of the series). From the text:
The goal of this screen is to discover new antimalarial compounds that act by inhibiting the development of the apicoplast organelle in the malarial parasite Plasmodium falciparum. Some antibiotics, such as azithromycin and tetracycline, are known to interfere with the apicoplast translational machinery, and have a potent antimalarial effect. […] We developed a cell-based quantitative high throughput screen that leverages this "delayed death" phenotype to enrich for compounds that target the apicoplast. To detect small molecules that cause the delayed death phenotype, erythrocytes infected with firefly luciferase-expressing parasites were incubated with compounds for either one or two generations, corresponding to 48 and 96 hours, respectively. Growth inhibition was detected by a decrease in luciferase activity. Compounds that inhibited parasite growth in the second generation at least five-fold more potently than in the first generation were defined as delayed death inducing. These compounds were selected for confirmatory screening using a flow cytometry based assay. This hit validation assay used the Dd2 cell line and measured at 48 hours. NIH Molecular Libraries Probe Production Network [MLPCN] NIH Chemical Genomics Center [NCGC] MLPCN Grant: R21 NS059500 Assay Provider: David Fidock and Eric Ekland, Columbia University
Test compounds were diluted in 20 microliters of complete media (RPMI 1640 with 0.5% w/v Albumax (GIBCO), 24 mM sodium bicarbonate (Sigma) and 10 ug/mL gentamycin (Gibco)) in clear 384-well plates (Greiner). All liquid handling was conducted using a Bio Tek Precision 2000 pipetting system. Twenty microliters of infected erythrocytes, 0.2% parasitemia (for 48 hour time points) or 0.1% parasitemia (for 96 hour time points) were added to the compound dilutions (1% hematocrit, final concentration; 40 microliters, total culture volume). The assay plates were incubated for 48 hours, or 96 hours, at 37 masculine C in a humidified chamber (Billups- Rothenberg, Del Mar, CA, USA), gassed with 5%CO2/5%O2/ 90%N2. After one generation (48 hours), 5 microliters of culture were harvested and transferred to a second 384 well plate for fluorescent staining. Samples were stained with 30 microliters of 2 x SYBR Green I (Invitrogen) and 150nM MitoTracker Deep Red (Invitrogen) diluted in 0.9% NaCl, 0.2% dextrose (Baxter) supplemented with 2.5% Fetal Calf Serum (Gibco) (saline/FCS). Mature erythrocytes lack nuclei and mitochondria, therefore only parasitized erythrocytes retain the SYBR Green I and MitoTracker Deep Red. After 30 minutes at 37 masculine C, the stained cells were diluted in an additional 60 microliters of saline/FCS. The samples were harvested directly from the 384 well plate using a Hypercyt High Capacity Flow Platform (Intellicyt) paired with a C6 Flow Cytometer (Accuri). The flow cytometry files were analyzed using FlowJo software (FlowJo).
Regarding `Cc1ccc(-n2c(-c3ccc(Cl)cc3)c[n+]3c2CCC3)cc1`, the Potency was 2.64 µM (active).
On to `Cc1sc2nc[nH]c(=O)c2c1-c1ccc(Cl)cc1`, for which the Potency is 31.7 µM (active).
On the same count and under the same terms, the figure for `O=C(Nc1ccccc1N1CCOCC1)c1cccc(S(=O)(=O)N2CCOCC2)c1` is 14.7 µM (active).
`COc1cc(C(C)=O)ccc1OCC(O)CN1CCN(c2cc(C)cc(C)c2)CC1` (stereo unspecified): the “relative growth, lower = inhibition” value is 0.462 (inactive).
The same measure, in the same setting: as for `Cc1ccc(S(=O)(=O)Nc2ccc(C(=O)Nc3ccncc3)cc2)cc1`, the figure is 0.257 (active).
As to `N#Cc1cccc(NC(=O)Cn2c3[n+](c4ccc(C(F)(F)F)cc42)CCCCC3)c1`, the Potency was 26.1 µM (active).
`CCOc1ccc(S(=O)(=O)Nc2cc(S(=O)(=O)N(CC)CC)ccc2N2CCCC2)cc1`: the relative growth, lower = inhibition is 0.264 (active).
On the same count and under the same terms, the figure for `CN(C)S(=O)(=O)c1cc(NC(=O)C2=COCCO2)ccc1Cl` is 1.39 (active).
With `COc1ccc(NC(=S)N2CCC(Cc3ccccc3)CC2)cc1OC`, the Potency was 10.8 µM (active).
With `CC1=Nc2cc(C(=O)N3CCCC3)ccc2Sc2ccc(C)cc21`, the relative growth, lower = inhibition is 0.214 (active).
As for `Cc1c(F)c(N2CCNC(C)C2)cc2c1c(=O)c(C(=O)O)cn2C1CC1` (stereo unspecified), the Potency is 4.14 µM (active).
Same read-out and setting: the figure for `CCCCN(CCCNC(=O)C1CCN(C(=O)c2cc3sccc3n2C)CC1)Cc1ccccc1` is 3.62 µM (active); for `CCOc1ccc(NC(=O)C[n+]2ccc(N(C)C)cc2)cc1` it is 2.57 µM (active); for `CN(C)c1ccc(CN(C(=O)c2ccccc2Br)C2CCS(=O)(=O)C2)cc1` (stereo unspecified) it is 9.14 µM (active).
Same read-out and setting: as for `CO[C@@H]1[C@@H](OC2OC(C)C(OC3CC(C)(O)C(OC(=O)CC(C)C)C(C)O3)C(N(C)C)C2O)[C@@H](CC=O)C[C@@H](C)C(=O)/C=C\C2O[C@H]2C[C@@H](C)OC(=O)C[C@H]1OC(C)=O` (stereo partly specified), the figure is 1.04 µM (active).
On to `c1csc(CNc2ncnc3nc[nH]c23)c1`, for which the “relative growth, lower = inhibition” value was 1.61 (inactive).
In the case of `O=C(CNC(=O)C1CCCCC1)OC(C(=O)c1ccccc1)c1ccccc1` (stereo unspecified), the “relative growth, lower = inhibition” value is 1.59 (inactive).
For `CCCc1cc(=O)oc2cc(OC(C)C(=O)NCc3ccccn3)c(Cl)cc12` (stereo unspecified), the Potency is 20.8 µM (active).
As to `Cc1ccc(CN2CCC(n3nccc3NC(=O)c3ccccc3C)CC2)o1`, the Potency is 2.38 µM (active).
Still for that read-out and setting: the figure for `COc1cccc(CN2CCN(c3nc4nonc4nc3N3CCCCC3)CC2=O)c1` is 14 µM (active).
On the same count and under the same terms, as for `CCC(=O)OC1C(N(C)C)CC(C)O[C@H]1O[C@H]1[C@H](C)[C@@H](O[C@H]2CC(OC)[C@@H](O)C(C)O2)[C@H](C)C(=O)O[C@@H](CC)[C@](C)(O)[C@@H](O)[C@H](C)C(=O)[C@@H](C)C[C@]1(C)O` (stereo partly specified), the figure is 34.1 µM (active).
Take `CCOC(=O)c1ccc2c(c1)n(CC)c(/C=C/N(C)c1ccccc1)[n+]2CC`: the Potency is 2.08 µM (active).
Consider `CCCc1c(CC)c(=N)c2ccccc2n1C`, for which the relative growth, lower = inhibition is 0.187 (active).
Regarding `Clc1ccc(-c2c[n+](Cc3ccc(Cl)cc3Cl)c3n2CCCCC3)cc1`, the Potency was 5.44 µM (active).
With `COc1ccccc1N1CCN(CCC(=O)Nc2ccc(F)cc2)CC1`, the relative growth, lower = inhibition was 0.587 (active).
As to `COc1ccc2c(ccc[n+]2CC(=O)c2ccccc2)c1`, the Potency is 7 µM (active).
`COCCNC(=O)c1cccc(OC2CCN(Cc3cccc(SC)c3)CC2)c1`: the “relative growth, lower = inhibition” value is 0.375 (inactive).
For `CCCCN(CCCNC(=O)c1ccc(CS(=O)(=O)c2ccc(OC)cc2)o1)Cc1ccccc1`, the Potency is 6.24 µM (active).
On the same count and under the same terms, as for `O=C(CSc1ccc(-c2cccnc2)nn1)Nc1ccccc1C(F)(F)F`, the figure is 8.74 µM (active).
The same measure, in the same setting: the figure for `CCCCOc1ccc(N2C(N)=NC(N)=NC23CCCCC3)cc1` is 23 µM (active); for `Brc1cccc(OCCCCN2CCCCC2)c1` it is 2.36 µM (active).

The values are drawn from PubChem BioAssay AID624336 (National Center for Advancing Translational Sciences (NCATS), 2012).
